# The full ranking holds about 35,000 sequences; the median of “fluorescence intensity (a.u.)” is about 10,000, and the highest 2% start at about 52,000. The sample holds the highest values, similar sequences and a random draw of the others, so the mix is not that of the screen.
# Molecular target: T1, OsWOX13 (Oryza sativa, UniProt Q5QMM3 1-267)
# T1 sequence: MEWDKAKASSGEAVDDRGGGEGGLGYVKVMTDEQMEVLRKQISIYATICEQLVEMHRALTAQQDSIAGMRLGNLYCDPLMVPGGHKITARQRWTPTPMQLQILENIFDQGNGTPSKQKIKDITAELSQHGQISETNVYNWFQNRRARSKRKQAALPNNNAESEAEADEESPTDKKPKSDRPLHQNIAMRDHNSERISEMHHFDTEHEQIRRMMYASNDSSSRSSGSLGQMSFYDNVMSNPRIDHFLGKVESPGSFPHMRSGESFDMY
# Assay: protein-binding microarray (RPBM); PBS, 2% BSA, 51.3 ng/ul salmon testes DNA, 50 uM zinc acetate, 200 nM TF, 25 C, 1 h; high values mean tight binding
# Conditions: protein: recombinant; tags: N-terminal polyhistidine and DsRed monomer fusion (pET32a); label: CyDye5-dUTP incorporated in the synthesized complementary strand; 3' TTTTT single-stranded linker to array surface; dsDNA, one strand shown
# How it was run: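 An Axon 4000B scanner gave the binding signal as per-feature fluorescence intensity in arbitrary units. This followed washing of a custom Agilent array that had been incubated for 1 h at 25 °C with 200 nM protein in PBS, 2% BSA, salmon testes DNA and 50 µM zinc acetate. The proteins were transcription factors fused at the N-terminus to polyhistidine and DsRed, expressed in E. coli BL21-CodonPlus and purified on Ni–NTA.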
row,Sequence,binding signal
1,ACGGGGTTGCGGTAATTTTAATTGGGCCGAAATGTGATTCCGGAGTCACCTAGTGCAG,4130 fluorescence intensity (a.u.)
2,TAAACATCTGATTAGCTAAAAGTGTTTAATTAGATTTCCACGGAGTCACCTAGTGCAG,21800 fluorescence intensity (a.u.)
3,CTGATTGAAATTGAAAGTTTGATTGAAATTGAAACGATGCCGGAGTCACCTAGTGCAG,65300 fluorescence intensity (a.u.)
4,ATAGTTAACAAAATTTGACAGCAAACTAAATGTAACCATTCGGAGTCACCTAGTGCAG,27800 fluorescence intensity (a.u.)
5,TATCATCAATCCGCTAATTAACTGACAACGCATATTGGAGCGGAGTCACCTAGTGCAG,29400 fluorescence intensity (a.u.)
6,ATACTTGATTTAAAATGAAAACATAGACAAATGTATGGTACGGAGTCACCTAGTGCAG,23800 fluorescence intensity (a.u.)
7,AAACAAATGATTTTATTCATTTACTCATTCATCATATCACCGGAGTCACCTAGTGCAG,10300 fluorescence intensity (a.u.)
8,GGCAATCAATCAACCAATCACCAGCTTACAATTCGGCCACCGGAGTCACCTAGTGCAG,59300 fluorescence intensity (a.u.)
9,TCATCTAATTAATTGGCAAGGTGATATGCGTCCCTGAAAACGGAGTCACCTAGTGCAG,39500 fluorescence intensity (a.u.)
10,GAAACGTGATTCAAATGATTATTCAGGTACAATAATCTTACGGAGTCACCTAGTGCAG,8070 fluorescence intensity (a.u.)
11,AAATCATTAATAGTGCGTGATTAATTGAGTATTAATTATTCGGAGTCACCTAGTGCAG,8480 fluorescence intensity (a.u.)
12,TGTATTGCCTAATTAATTTTATGCGCCTTTAATTTACTGCCGGAGTCACCTAGTGCAG,16800 fluorescence intensity (a.u.)
13,GTTACTGTGATTTGTTTCACGAAGCCCCATGTTTTGAGCCCGGAGTCACCTAGTGCAG,11700 fluorescence intensity (a.u.)
14,TTAGATAAAATTAATTTGTCTTGCTTTTGTAGGCTGCAGACGGAGTCACCTAGTGCAG,27700 fluorescence intensity (a.u.)
15,AAAGTTTGGATTTTGATTGAAATTGAAGATGATGTGACTGCGGAGTCACCTAGTGCAG,26700 fluorescence intensity (a.u.)
16,GTTTCGTCTCGTAATTTACACGCAATCTGTGTAATTAGTTCGGAGTCACCTAGTGCAG,7230 fluorescence intensity (a.u.)
17,ATTGCTGATTGTCTGTTCTTTTACTTGACATAACCTGAATCGGAGTCACCTAGTGCAG,30100 fluorescence intensity (a.u.)
18,TATATTATTTGTCAATCTTATTGTCAACTTATTAATCATCCGGAGTCACCTAGTGCAG,7160 fluorescence intensity (a.u.)
19,CGCTTGATCTGGGGTGGGGTCGCGAGTGGTGGAGGAGGTGCGGAGTCACCTAGTGCAG,3600 fluorescence intensity (a.u.)
20,TGCCCCAATGATTTTGTACCACAGACCAGCTCAAGTTGCCCGGAGTCACCTAGTGCAG,4400 fluorescence intensity (a.u.)
21,TGTTTTCCTAAGTGATTGGTGGGAAACCTCGTAGGATAAGCGGAGTCACCTAGTGCAG,9180 fluorescence intensity (a.u.)
22,TTCTGATTGATGTCAGGAGTGGCGTGCGTACCAGTGCTGTCGGAGTCACCTAGTGCAG,58100 fluorescence intensity (a.u.)
23,TTCGTGATTTATATAAAACATTCCCATGTTGAAACCCTAACGGAGTCACCTAGTGCAG,15400 fluorescence intensity (a.u.)
24,ATCATAACTCCATCAGATAATTTGTGCAGAACGGCAGAACCGGAGTCACCTAGTGCAG,5500 fluorescence intensity (a.u.)

row,Sequence,binding signal
1,TCTCTGTGATTGAAACCTTGTCTCTGAAATGCTTGAGGGCCGGAGTCACCTAGTGCAG,55400 fluorescence intensity (a.u.)
2,CATGATTGCTCATCTTTGTATTAAAAGAAATAATTTATGTCGGAGTCACCTAGTGCAG,53500 fluorescence intensity (a.u.)
3,GCGGATTGGTTGCCTGACCCTCCTCCTCCTCCTCCTCCTCCGGAGTCACCTAGTGCAG,8490 fluorescence intensity (a.u.)
4,ATGATTAATACTTAATTAATTATGTGCGCTCATGGATCACCGGAGTCACCTAGTGCAG,56400 fluorescence intensity (a.u.)
5,TATATATATATATATATATATATACCCACGTGAGGACGTACGGAGTCACCTAGTGCAG,31500 fluorescence intensity (a.u.)
6,AGGATTGTTTCTGATGATTTGGGCCCGGAAAGACATAAGGCGGAGTCACCTAGTGCAG,7510 fluorescence intensity (a.u.)
7,ATCCTTATTAATTTAATTTAACAAAGTCAACTTGATTTCCCGGAGTCACCTAGTGCAG,23100 fluorescence intensity (a.u.)
8,GTCAACTGGAAATTGAAATTCAGCCAAAATTAGTGATCAGCGGAGTCACCTAGTGCAG,4850 fluorescence intensity (a.u.)
9,TTCCGGCCTAGATTGAATCTGGGTTTAACCGTAAGAGTCCCGGAGTCACCTAGTGCAG,6260 fluorescence intensity (a.u.)
10,GGAGTGCAAATTAGTCCGGATTTTACTGAATATTGATAACCGGAGTCACCTAGTGCAG,3300 fluorescence intensity (a.u.)
11,TTAAATTTAAATTTAAATTTAATTTTGAGATTTCTTTTCACGGAGTCACCTAGTGCAG,55700 fluorescence intensity (a.u.)
12,CACTGACGGAGAAATTTACCGGTCAATGGCCGTCGTCGGTCGGAGTCACCTAGTGCAG,18000 fluorescence intensity (a.u.)
13,CTCGCCATCTTCGCCGTCCTTGCTTTCTTATATAAATTTTCGGAGTCACCTAGTGCAG,4080 fluorescence intensity (a.u.)
14,AAATTGACAAGATAGATCAATATATAATATATCACTACACCGGAGTCACCTAGTGCAG,10200 fluorescence intensity (a.u.)
15,ATCGAATTGAGGGAGATAAATTGATCTTGTTTTAATAATTCGGAGTCACCTAGTGCAG,3450 fluorescence intensity (a.u.)
16,AGTCAAATTAATCACGCAGCTGAATGCTGAATAATGTGTCCGGAGTCACCTAGTGCAG,24000 fluorescence intensity (a.u.)
17,GATGATTTGATTAGATTAGGTTAGGTTTGTTATTCACCTACGGAGTCACCTAGTGCAG,65500 fluorescence intensity (a.u.)
18,TGATAATTTTAAATTAAATAAGTAAATTTCAGAAAACTATCGGAGTCACCTAGTGCAG,29700 fluorescence intensity (a.u.)
19,ATGCAAAGTTGCAGGGATTGATTGGCTGTTTCGTTTGCTACGGAGTCACCTAGTGCAG,21800 fluorescence intensity (a.u.)
20,TCTAATGATGATTGTAAGCCGTACAATTTACTAAAAGATACGGAGTCACCTAGTGCAG,15000 fluorescence intensity (a.u.)
21,AGTTAACATGATTTATGATAATTTTAATGTAAATGGTATACGGAGTCACCTAGTGCAG,16700 fluorescence intensity (a.u.)
22,ATATTGATTAGGCTCTCGGCTCTCTATTTAACCAACTGAACGGAGTCACCTAGTGCAG,34300 fluorescence intensity (a.u.)
23,AATAAATTGTATTAATAACAAATTAGTCTATTCTATTAAACGGAGTCACCTAGTGCAG,24100 fluorescence intensity (a.u.)
